The subject of the assay is Drosophila S2 cl14 SmoIP sensor cells. As to the kind of experiment: normalized SmoIP GFP fluorescence (untreated unstimulated = 0%, untreated Hh-stimulated = 100%); higher = more Smo activation sensor fluorescence. To be noted: compound concentration: 2 uM, 24 h.
Where [1] appears, read: stimulation: Hh conditioned medium (+Hh).
[2] abbreviates: stimulation: mock conditioned medium (-Hh).

Data on 35 compounds can be found in the supplement of paper PMC5662767.

Where a name gives a salt, the structure may show the parent alone.
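Further: flow cytometry read-out as median GFP intensity of gated cells, compounds added 30 min before Hh-conditioned or mock medium, mock-treated cells serving as unstimulated baseline.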

As to `CCn1c(-c2nonc2N)nc2c(C#CC(C)(C)O)ncc(OC[C@H]3CCCNC3)c21`, the “normalized SmoIP GFP fluorescence” value by setting is: under setting [1], 98.8%; under setting [2], -8.56%.
With `CC[C@H]1OC(=O)[C@H](C)[C@@H](O[C@H]2C[C@@](C)(OC)[C@@H](O)[C@H](C)O2)[C@H](C)[C@@H](O[C@@H]2O[C@H](C)C[C@H](N(C)C)[C@H]2O)[C@](C)(OC)C[C@@H](C)C(=O)[C@H](C)[C@@H](O)[C@]1(C)O` [clarithromycin], the “normalized SmoIP GFP fluorescence” value reads like this: under setting [1], 147%; under setting [2], -6.97%.
Regarding `O=C(NCCN1CCOCC1)c1ccc(Cl)cc1` [moclobemide], the “normalized SmoIP GFP fluorescence” value under setting [1] amounted to 108% and the “normalized SmoIP GFP fluorescence” value under setting [2] was -3.05%.
The matching figures for `Cc1ccc(-c2c(-c3nn(C)c4ncnc(N5CC[C@H](N6CCCCC6)C5)c34)cnn2C)cc1`: 114% and -2.71%.
Turning to `COCC[n+]1c2c(n(Cc3cnccn3)c1C)C(=O)c1ccccc1C2=O`, the “normalized SmoIP GFP fluorescence” value reads like this: under setting [1], 101%; under setting [2], -12.7%.
For the compound `C[C@H](Cc1cc2c(c(C(N)=O)c1)N(CCCO)CC2)NCCOc1ccccc1OCC(F)(F)F` [Silodosin(Rapaflo)], the “normalized SmoIP GFP fluorescence” value under setting [1] was 83.5% and the “normalized SmoIP GFP fluorescence” value under setting [2] was -7.81%.
`Cc1cc(C(C)Nc2ccccc2)c2nc(N3CCOCC3)cc(=O)n2c1` (stereo not given): the “normalized SmoIP GFP fluorescence” value runs as follows: under setting [1], 126%; under setting [2], -0.265%.
The matching figures for `Nc1nc(N)c2nc(-c3cccc(O)c3)cnc2n1`: 108% and -4.7%.
Regarding `Cc1ccccc1C(OCCN(C)C)c1ccccc1` (stereo not given) [orphenadrine-citrate-norflex], the “normalized SmoIP GFP fluorescence” value under setting [1] came to 142% and the “normalized SmoIP GFP fluorescence” value under setting [2] is -11.7%.
With `COC[C@H](NC(=O)c1cnc(C)s1)C(=O)N[C@@H](COC)C(=O)N[C@@H](Cc1ccccc1)C(=O)[C@@]1(C)CO1` [oprozomib-onx-0912], the “normalized SmoIP GFP fluorescence” value is, setting by setting: under setting [1], 81.9%; under setting [2], 26.7%.
Turning to `C[S+]([O-])c1ccc(-c2nc(-c3ccc(F)cc3)c(-c3ccncc3)[nH]2)cc1` (stereo not given), the “normalized SmoIP GFP fluorescence” value under setting [1] came to 119% and the “normalized SmoIP GFP fluorescence” value under setting [2] was -5.98%.
Consider `COc1cc2nc(N3CCN(C(=O)C4COc5ccccc5O4)CC3)nc(N)c2cc1OC` (stereo not given) [Doxazosin-mesylate], for which the “normalized SmoIP GFP fluorescence” value is 105% under setting [1] and 8.14% under setting [2].
As to `Cc1ccc(S(=O)(=O)C=CC#N)cc1`, the “normalized SmoIP GFP fluorescence” value under setting [1] was determined as 121% and the “normalized SmoIP GFP fluorescence” value under setting [2] amounted to 2.86%.
As to `CCN(CC)CCCCNc1ncc2cc(-c3cc(OC)cc(OC)c3)c(NC(=O)NC(C)(C)C)nc2n1`, the “normalized SmoIP GFP fluorescence” value amounted to 123% under setting [1] and 8.79% under setting [2].
The matching figures for `Cc1ncc(-c2ccnc(Nc3ccc(S(C)(=O)=O)cc3)n2)n1C(C)C`: 156% and 11.2%.
On to `Clc1ccc2nsnc2c1NC1=NCCN1` [Tizanidine-hydrochloride], for which the “normalized SmoIP GFP fluorescence” value reads like this: under setting [1], 105%; under setting [2], -5.76%.
For `CN1CCC(NC(=O)c2cc(-c3c(O)cc(O)cc3Oc3ccc([N+](=O)[O-])cc3)on2)CC1` the same measures were 129% and 4.56%.
In the case of `Cc1cc([C@@H](C)Nc2ccccc2C(=O)O)c2nc(N3CCOCC3)cc(=O)n2c1`, the “normalized SmoIP GFP fluorescence” value by setting is: under setting [1], 94.8%; under setting [2], -5.22%.
Regarding `CCCC(C)NC(=O)c1ccc(Cl)c(Cl)c1` (stereo not given), the “normalized SmoIP GFP fluorescence” value is, setting by setting: under setting [1], 95.2%; under setting [2], -4.7%.
Turning to `CN1CCc2nc(C(=O)N[C@@H]3C[C@@H](C(=O)N(C)C)CC[C@@H]3NC(=O)C(=O)Nc3ccc(Cl)cn3)sc2C1` [edoxaban], the “normalized SmoIP GFP fluorescence” value was 106% under setting [1] and -1.34% under setting [2].
The matching figures for `CCc1cncnc1N1CCN(Cc2nc3ccc(C(F)(F)F)cc3[nH]2)CC1`: 121% and 0.966%.
The matching figures for `CC(C)(C)NC[C@H](O)COc1nsnc1N1CCOCC1` [timolol-maleate]: 111% and -1.51%.
For `CC(C)C[C@@H](C(=O)N[C@H](C(=O)OC1CCCC1)c1ccccc1)[C@H](O)C(=O)NO` [CHR-2797(Tosedostat)] the same measures were 108% and 3.72%.
Take `COC(=O)C1=C(C)NC(C)=C(C(=O)OCCN2CCN(C(c3ccccc3)c3ccccc3)CC2)C1c1cccc([N+](=O)[O-])c1` (stereo not given) [Manidipine(Manyper)]: the “normalized SmoIP GFP fluorescence” value runs as follows: under setting [1], 118%; under setting [2], 3.85%.
As to `CN1CCC[C@@H]1CCO[C@](C)(c1ccccc1)c1ccc(Cl)cc1` [Clemastine-Fumarate], the “normalized SmoIP GFP fluorescence” value reads like this: under setting [1], 104%; under setting [2], 10.7%.
Take `Cc1cc(O)c2c(c1)C(=O)c1cccc(O)c1C2=O` [Chrysophanic-acid-Chrysophanol]: the “normalized SmoIP GFP fluorescence” value was 133% under setting [1] and -7.42% under setting [2].
On to `NC(=O)c1ccc(I)c([N+](=O)[O-])c1`, for which the “normalized SmoIP GFP fluorescence” value was 115% under setting [1] and -5.22% under setting [2].
As to `Cc1csc(-c2nnc(Nc3ccc(Oc4ncccc4-c4ccnc(N)n4)cc3)c3ccccc23)c1`, the “normalized SmoIP GFP fluorescence” value is 102% under setting [1] and -0.747% under setting [2].
Take `CN1CCN(c2ccc3nc(-c4c(N)c5c(F)cccc5[nH]c4=O)[nH]c3c2)CC1` [dovitinib]: the “normalized SmoIP GFP fluorescence” value is 240% under setting [1] and 72.9% under setting [2].
Take `COc1cc2nc(N3CCCN(C)CC3)nc(NC3CCN(Cc4ccccc4)CC3)c2cc1OC`: the “normalized SmoIP GFP fluorescence” value worked out at 109% under setting [1] and 1.61% under setting [2].
The matching figures for `O=C(NS(=O)(=O)c1ccc(Br)s1)c1ccc(Cl)cc1Cl` [tasisulam]: 104% and -4.01%.
Regarding `COc1ccccc1OCCNCC(O)COc1cccc2[nH]c3ccccc3c12` (stereo not given) [carvedilol], the “normalized SmoIP GFP fluorescence” value under setting [1] worked out at 118% and the “normalized SmoIP GFP fluorescence” value under setting [2] was -7.78%.
As for `N[C@@H](CC(=O)N1CCn2c(nnc2C(F)(F)F)C1)Cc1cc(F)c(F)cc1F` [Sitagliptin], the “normalized SmoIP GFP fluorescence” value runs as follows: under setting [1], 103%; under setting [2], -1.74%.
The matching figures for `CC[C@H](NC(=O)[C@H](C)NC)C(=O)N1C[C@@H](O)C[C@H]1Cc1c(-c2[nH]c3cc(F)ccc3c2C[C@@H]2C[C@H](O)CN2C(=O)[C@H](CC)NC(=O)[C@H](C)NC)[nH]c2cc(F)ccc12`: 78.2% and -2.08%.
Regarding `Cn1c(=O)c(F)c(Nc2ccc(I)cc2F)c2c(=O)n(C[C@@H](O)CO)cnc21`, the “normalized SmoIP GFP fluorescence” value is 262% under setting [1] and 47.8% under setting [2].
